Measured values as given in PubChem BioAssay.
Calls of active or inactive are those of the source. Unless noted, how the calls were made is not given here.

Columns and labels:
[1] = A549 cell viability effects, profiling panel, calcein-AM fluorescence, 48 h, basal (AID 1162); conditions: higher = more signal; further: test concentration not given here
[2] = adipocyte viability effects, profiling panel, cell-based, 3T3-L1 adipocytes, calcein-AM fluorescence, 48 h, basal (AID 1163); conditions: 3T3-L1 adipocytes viability, higher = more signal; further: test concentration not given here
[3] = HepG2 cell viability effects, profiling panel, calcein-AM fluorescence, 48 h, basal (AID 1164); conditions: higher = more signal; further: test concentration not given here
[4] = MM1S cell viability effects, profiling panel, calcein-AM fluorescence, 48 h, basal (AID 1165); conditions: higher = more signal;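 further: viability of MM1S multiple myeloma cells under basal unstimulated conditions; test concentration not given here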
[5] = basal RPMI8226 viability, no added stimulus, profiling panel, cell-based, calcein-AM fluorescence, 48 h, PK04 Diversity Set (AID 1166); conditions: RPMI8226 myeloma viability, higher = more signal;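 further: cells grown under basal conditions without added stimulus; test concentration not given here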
[6] = basal HepG2 mitochondrial membrane potential changes, profiling panel, cell-based, JC-1 fluorescence, 24 h, 100 nL compound (AID 1167); conditions: higher = more signal; further: test concentration not given here
[7] = basal 3T3-L1 adipocyte mitochondrial potential changes, profiling panel, cell-based, JC-1 fluorescence, 3T3-L1 adipocytes, 24 h, 100 nL compound (AID 1168); conditions: JC-1 mitochondrial fluorescence, higher = more signal, called active from +8 up or from −8 down; further: test concentration not given here
[8] = basal RPMI8226 mitochondrial membrane potential changes, profiling panel, cell-based, JC-1 fluorescence, 24 h, 100 nL compound (AID 1169); conditions: RPMI8226 myeloma, JC-1 mitochondrial potential fluorescence, higher = more signal; further: test concentration not given here
[9] = basal MM1S mitochondrial membrane potential changes, profiling panel, cell-based, JC-1 fluorescence, 24 h, 100 nL compound (AID 1170); conditions: higher = more signal; further: test concentration not given here
[10] = A549 lung cancer cell viability effects, profiling panel, resazurin fluorescence, 24 h, PK04 Diversity Set (AID 1171); conditions: higher = more signal, called active from +8 up or from −8 down; further: test concentration not given here
[11] = HepG2 liver cancer cell viability effects, profiling panel, resazurin fluorescence, 24 h, PK04 Diversity Set (AID 1172); conditions: higher = more signal; further: test concentration not given here
[12] = basal S. cerevisiae growth modulation, no modifier, primary screen, OD600, strain BY4716, 24 h, basal condition (AID 1173); conditions: OD600, 24 h, higher = more signal, called active from +8 up or from −8 down
[13] = MM1S myeloma cell viability, profiling panel, resazurin fluorescence, basal, 24 h, PK04 Diversity Set (AID 1174); conditions: higher = more signal, called active from +8 up or from −8 down;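 further: MM1S multiple myeloma cell line; test concentration not given here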
[14] = target: Dihydroorotate dehydrogenase (quinone), mitochondrial (Plasmodium falciparum (isolate 3D7)) (UniProt Q08210); test: PfDHODH enzyme inhibitors, primary screen, biochemical, C-terminal His tag, absorbance 600 nm (AID 1175); conditions: DCIP absorbance 600 nm, higher = more signal, called active from +8 up or from −8 down;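 further: recombinant parasite enzyme with a five histidine tag at its C terminus; test concentration not given here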
[15] = P. aeruginosa biofilm formation inhibitors, primary screen, strain PAO1, LB-PBS medium, absorbance 600 nm (AID 1176); further: test concentration not given here; conditions: P. aeruginosa PAO1 growth/biofilm, A600, 12 h; higher = more signal
[16] = S. cerevisiae RM11-1a growth modifiers, primary screen, strain RM11-1a, OD600, basal, 24 h (AID 1177); conditions: OD600, 24 h, higher = more signal, called active from +8 up or from −8 down;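 further: cultures grown under basal conditions with no added stressor; test concentration not given here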
[17] = E. coli acrAB mutant growth effects, primary screen, E. coli filamentation inducers, strain DRC39, OD650, 24 h (AID 1178); conditions: higher = more signal, called active from +8 up or from −8 down;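 further: growth measured as culture turbidity by optical density at 650 nm; test concentration not given here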
[18] = E. coli acrAB mutant growth effects, primary screen, E. coli filamentation inducers, strain DRC39, OD650, 48 h (AID 1179);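 further: screen aims at cell division blockers that make cells filament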; conditions: E. coli DRC39 delta-acrAB growth, higher = more signal, called active from +8 up or from −8 down
[19] = RPMI8226 myeloma cell viability, profiling panel, resazurin fluorescence, basal, 24 h, PK04 Diversity Set (AID 1180); conditions: higher = more signal;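 further: RPMI8826 multiple myeloma cell line at 5000 cells per well; test concentration not given here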
[20] = target: E3 ubiquitin-protein ligase XIAP (Homo sapiens) (UniProt P98170); test: XIAP binders, primary screen, biophysical, small-molecule microarray, fluorescence 635 nm (AID 1181); conditions: small-molecule microarray binding, higher = more signal;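 further: score merges 667 nm emission and signal to noise over triplicate slides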
Chain of E3 ubiquitin-protein ligase XIAP (Homo sapiens) (P98170 whole entry, looked up): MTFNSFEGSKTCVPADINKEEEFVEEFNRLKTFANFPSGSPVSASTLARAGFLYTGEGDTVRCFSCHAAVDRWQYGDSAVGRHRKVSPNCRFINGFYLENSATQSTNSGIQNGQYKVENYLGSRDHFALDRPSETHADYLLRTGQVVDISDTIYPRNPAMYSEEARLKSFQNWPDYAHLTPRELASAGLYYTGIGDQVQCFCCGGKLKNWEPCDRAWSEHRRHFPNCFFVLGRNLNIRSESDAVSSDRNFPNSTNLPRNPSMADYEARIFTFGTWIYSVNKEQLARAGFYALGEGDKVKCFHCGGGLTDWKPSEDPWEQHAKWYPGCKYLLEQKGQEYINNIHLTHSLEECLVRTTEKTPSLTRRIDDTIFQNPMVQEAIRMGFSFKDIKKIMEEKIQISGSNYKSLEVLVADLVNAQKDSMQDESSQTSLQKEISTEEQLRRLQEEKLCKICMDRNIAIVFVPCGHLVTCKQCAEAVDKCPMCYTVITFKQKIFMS

Chain of Dihydroorotate dehydrogenase (quinone), mitochondrial (Plasmodium falciparum (isolate 3D7)) (Q08210 whole entry, looked up): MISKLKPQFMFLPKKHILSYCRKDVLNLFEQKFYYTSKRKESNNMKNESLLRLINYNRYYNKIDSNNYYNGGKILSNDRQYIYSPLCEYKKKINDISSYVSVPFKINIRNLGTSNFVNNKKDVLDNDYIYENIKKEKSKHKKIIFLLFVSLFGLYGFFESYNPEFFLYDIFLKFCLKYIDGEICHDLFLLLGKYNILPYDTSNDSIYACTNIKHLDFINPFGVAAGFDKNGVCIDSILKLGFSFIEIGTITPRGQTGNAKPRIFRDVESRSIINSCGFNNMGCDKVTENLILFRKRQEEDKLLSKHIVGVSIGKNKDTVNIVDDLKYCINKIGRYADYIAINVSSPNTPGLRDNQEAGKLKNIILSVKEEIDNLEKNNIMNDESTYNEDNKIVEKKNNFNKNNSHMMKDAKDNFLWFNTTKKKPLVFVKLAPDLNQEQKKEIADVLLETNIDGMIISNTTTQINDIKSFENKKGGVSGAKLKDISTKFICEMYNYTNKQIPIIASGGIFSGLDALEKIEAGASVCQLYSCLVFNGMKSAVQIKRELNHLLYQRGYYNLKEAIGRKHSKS

Compound | z-score [1] | z-score [2] | z-score [3] | z-score [4] | z-score [5] | z-score [6] | z-score [7] | z-score [8] | z-score [9] | z-score [10] | z-score [11] | z-score [12] | z-score [13] | composite z-score [14] | z-score [15] | z-score [16] | z-score [17] | z-score [18] | z-score [19] | composite z-score [20]
O=C1c2ccccc2[C@](Cc2ccccc2I)(C(=O)NCC(F)(F)F)[C@H](c2ccc(CO)cc2)N1C1CCCCC1 | 1.77 | 0.515 | 1.02 | -1.75 | -3.92 | 1.3 | 0.238 (inactive) | -0.434 | 0.23 | -0.0818 (inactive) | -0.46 | -0.754 (inactive) | 0.247 (inactive) | -1.11 (inactive) | 0.127 (inactive) | 0.234 (inactive) | 0.739 (inactive) | 0.743 (inactive) | -0.581 | 0.129
C=CCC(OC(C)=O)[C@@H]1[C@@H](N(Cc2cccc3ccccc23)C(=O)Cc2ccc(F)cc2)c2cc(OCCCO)ccc2N1C(=O)c1ccc2ccccc2n1 (stereo not given in full) | -0.359 | 0.389 | -0.117 | 0.866 | -0.381 | 1.69 | -0.109 (inactive) | 0.515 | -0.669 | 0.067 (inactive) | -0.157 | 0.0526 (inactive) | 0.263 (inactive) | 0.451 (inactive) | 0.501 (inactive) | -0.142 (inactive) | -0.406 (inactive) | 0.0816 (inactive) | 0.493 | 0.357
C=CCC(OC(C)=O)[C@@H]1[C@@H](N(Cc2cc3ccccc3o2)C(=O)Cc2ccc(F)cc2)c2cc(OCCCO)ccc2N1C(=O)c1ccc2ccccc2c1 (stereo not given in full) | -0.0032 | -0.0993 | 1.93 | -0.915 | 0.0905 | 0.855 | 0.0661 (inactive) | -0.159 | 0.687 | 0.443 (inactive) | -0.081 | 0.615 (inactive) | 0.514 (inactive) | -1.04 (inactive) | 0.35 (inactive) | -0.41 (inactive) | -0.698 (inactive) | -0.649 (inactive) | 0.304 | 0.555
CC(C)[Si](C#C[Si](C(C)C)(C(C)C)C(C)C)(O[C@H](C)c1cn([C@H](CO)Cc2ccccc2)nn1)C(C)C | 1.11 | -0.355 | 0.341 | -2.37 | 0.482 | 0.376 | 0.727 (inactive) | 0.362 | -0.156 | 0.637 (inactive) | 0.967 | 0.427 (inactive) | 0.786 (inactive) | -0.487 (inactive) | 1.01 (inactive) | -0.504 (inactive) | 1.17 (inactive) | 1.19 (inactive) | 1.04 | 0.0484
COC(=O)[C@@]1(Cc2ccccc2)[C@H]2c3cc(C(=O)N(C)C)n(Cc4c(CO)[nH]cc(C)c4=O)c3C[C@H]2CN1C(=O)c1ccccc1 | -0.218 | -0.284 | 1.2 | -0.979 | -0.247 | 1.34 | -0.235 (inactive) | 0.445 | -0.491 | -0.25 (inactive) | -0.613 | 1.79 (inactive) | -0.706 (inactive) | 0.0442 (inactive) | 0.507 (inactive) | 1.24 (inactive) | -0.198 (inactive) | 0.0568 (inactive) | 0.0961 | -0.0663
